Experimental data: ChEMBL document CHEMBL4513216, “Probing the Open Global Health Chemical Diversity Library for Multistage-Active Starting Points for Next-Generation Antimalarials” (ACS Infect Dis, 2020)
Hit rate of the full screen: of about 65,000 compounds, about 2,100 (3.2%) showed an effect of 50% or more. The median lay at about -52%. The list comes from a sample in which strong results are over-represented; it also holds similar structures and randomly drawn compounds.

Each compound was assayed on Plasmodium falciparum (assay: Screen against P. falciparum Asexual Blood Stage (ABS), at 5uM). Settings: tested at 5 uM.
Type: functional, Dd2
In the case of `Cc1ccc(C(=O)NCCCNc2ccc(C(F)(F)F)cn2)cc1`, the INHIBITION was 35.4%.
Compound `CCCOCCN1CCC2(CC1)CC(=O)N(Cc1cc(F)cc(F)c1)C2` has an INHIBITION of 38.7%.
`CN(C)c1ccc(C(=O)N(CCO)CC2CC2)c(F)c1` showed an INHIBITION of -93.3%.
Work on `Cc1cccc(-c2c[nH]c(C3CCCN3)n2)c1` (stereo not drawn) yielded an INHIBITION of -5.91%.
In the case of `CC(C)(C)c1ccc(-n2ncc3c2CCCC3N)cc1` (stereo not drawn), the INHIBITION was 31.8%.
`COC[C@]1(O)CCN(C2CCN(c3ccc(OC)cc3)CC2)CC1(C)C` was tested, and the INHIBITION was -57.6%.
`COc1ccc2c(c1)C(NCCc1c(C)noc1C)CCCO2` (stereo not drawn) showed an INHIBITION of 32.9%.
Compound `Cc1ccc(-c2nn(C)c(C(=O)O)c2Br)cc1` has an INHIBITION of -38.6%.
For `Cc1cc(C)n(CC2CN(Cc3cnc(C)s3)CCO2)n1` (stereo not drawn), the INHIBITION was 53.2%.
`CC(NCCCN1CCCC1=O)c1ccc(F)cc1N(C)C` (stereo not drawn) gave an INHIBITION of -24.45%.
`CO[C@H]1CN(Cc2c(C)ccc3ncccc23)CC[C@H]1N` showed an INHIBITION of 67.2%.
In the case of `O=C([C@H]1CCCO1)N1CCC2(CCCN(CCOc3ccccc3)C2)C1` (stereo partly drawn), the INHIBITION was -41%.
In the case of `O=C1c2cc(Br)cc(Br)c2OCC1(CN1CCCC1)CN1CCCC1`, the INHIBITION was -65.9%.
Compound `OC(CN1CCN(CCOCC(F)(F)F)CC1)c1ccccc1` (stereo not drawn) has an INHIBITION of -64.4%.
`Cc1nc(COC[C@H]2CCC[C@@]23CN(C(C)C)CCO3)cs1` gave an INHIBITION of 51.9%.
`CCc1nnc2n1CCN(C(C(=O)NC1CC1)c1ccccc1)C2` (stereo not drawn) showed an INHIBITION of -119%.
In the case of `COCC1CN(Cc2ccccn2)Cc2nn(C)cc21` (stereo not drawn), the INHIBITION was -9.17%.
`c1ccc(CN2CCC3(CC2)CN(c2ccccn2)CCO3)nc1` was tested, and the INHIBITION was -67.1%.
Work on `O=C(CN1CCOC(Cn2cccn2)C1)NCc1ccco1` (stereo not drawn) yielded an INHIBITION of -88.2%.
`CC(C)(C)n1ncc2c1CCCC2NCc1cccc2c1OCCO2` (stereo not drawn) gave an INHIBITION of 61.5%.
`CN(C)C1CCCN(Cc2cccc(Cn3cccn3)c2)CC1` (stereo not drawn) was tested, and the INHIBITION was 34%.
`CCOCc1nc2c(c(N(C)Cc3nonc3C)n1)CCNCC2` gave an INHIBITION of 47.4%.
Compound `CCc1cc(N2CCSCC2)n2nc(C)c(C)c2n1` has an INHIBITION of -90.3%.
Compound `N#Cc1ccc(CNCCc2cc(F)cc3c2OCOC3)cc1` has an INHIBITION of -105%.
`CCC(N)c1ccccc1OCC(=O)N1CCCC1` (stereo not drawn) gave an INHIBITION of 52.5%.
`CN1CCN(c2ncc(-c3cnccn3)c([C@H]3CCCO3)n2)CC1` was tested, and the INHIBITION was -10.1%.
In the case of `O=C(Cc1ccccc1)C1CCCN(Cc2cncn2C2CCCC2)C1` (stereo not drawn), the INHIBITION was 57.8%.
`CCNC(=O)CCN1CCCC1c1cccc2c1OCCO2` (stereo not drawn) gave an INHIBITION of 52.7%.
Compound `CCC(NC(=O)CN(C)Cc1ccc(C)o1)c1ccc(C)cc1` (stereo not drawn) has an INHIBITION of 50.9%.
`COc1nc2ccn(CCNc3cc(C)ccn3)c(=O)c2cc1C#N` showed an INHIBITION of 51.7%.
Compound `COc1ccc(CN(CCC#N)CCN2CCOCC2)cc1OC` has an INHIBITION of -43.2%.
Work on `O=C(c1cscn1)N1CCc2c(COCC3CC3)cncc2C1` yielded an INHIBITION of -54.8%.
In the case of `CSc1ccc(-c2nc(CN3C[C@@H](C)NC[C@@H]3C)c(C)o2)cc1`, the INHIBITION was -61.5%.
`c1cnn(CCCO[C@@H]2CC[C@H]3[C@H]2OCCN3CC2CC2)c1` gave an INHIBITION of -65.8%.
In the case of `CC(C)(C)c1nnc(CN2CCCC(Cn3cncn3)C2)o1` (stereo not drawn), the INHIBITION was -204%.
With `COc1ccc(CNCCc2ccn(-c3ccccc3)n2)cc1O` the INHIBITION was 67.1%.
`CN(C)S(=O)(=O)N1CCCC(c2cccc(Cc3ccc(F)cc3)n2)C1` (stereo not drawn) showed an INHIBITION of -107%.
For `c1ccc(SCCN2CCCC(Cn3ccnc3)C2)cc1` (stereo not drawn), the INHIBITION was -1.54%.
With `O=C(Cc1ccncc1)N1CCC2(CC1)CC(c1ccccc1)CO2` (stereo not drawn) the INHIBITION was -26.8%.
`Cc1noc(C)c1CNC(=O)N1CCC(OCC2CC2)CC1` was tested, and the INHIBITION was -65.8%.
`COc1ccccc1C(=O)Nc1ccc(OC2CCN(C)CC2)cc1` showed an INHIBITION of 64.2%.
In the case of `CC(C)c1n[nH]c(C2CN(C(=O)Cn3ccccc3=O)CCO2)n1` (stereo not drawn), the INHIBITION was -40.5%.
Work on `CCN(C)C(=O)CCN(C)Cc1cnc(C)s1` yielded an INHIBITION of -125%.
`Cc1noc(CNC(=O)CN(C)c2nc3c(C)ccc(C)c3s2)n1` gave an INHIBITION of -71.5%.
Compound `CCSc1cncc(N2CCC(NC(=O)C3CCCCC3)CC2)n1` has an INHIBITION of -11.6%.
Compound `CN1C(Cn2cccn2)C[C@@H]2CN(Cc3cnn(C)c3)CC[C@@H]21` (stereo partly drawn) has an INHIBITION of -48.5%.
`Cc1ncc(CN(C)Cc2nc3cc(Cl)ccc3n2C)s1` gave an INHIBITION of -54.3%.
Work on `COCCNC(=O)[C@H]1CN(c2nnc(C)s2)C[C@H]2OCC[C@@H]12` yielded an INHIBITION of -167%.
`CC(C)(C)CN1CCCC(c2nccnc2Nc2cnccn2)C1` (stereo not drawn) showed an INHIBITION of 22.1%.
`CN(C)CC1(O)CCN(S(=O)(=O)c2ccc(Cl)cc2)C1` (stereo not drawn) gave an INHIBITION of 42.9%.
`CCC(C(=O)N1CCS(=O)(=O)CC1)n1cccn1` (stereo not drawn) was tested, and the INHIBITION was -77.5%.
With `Cc1cc(=O)n(CC(=O)NC(C)C)c(Nc2ccc(F)c(C)c2)n1` the INHIBITION was -47.4%.
`Cc1cnc(NC(C)Cc2cccnc2)nc1N(C)C` (stereo not drawn) gave an INHIBITION of 5.71%.
Work on `Cc1ccc(-c2nc(CN3CCc4c(ncn4C)C3)cs2)o1` yielded an INHIBITION of -159%.
With `CCC(CC)C(=O)N1CCC2(CC1)c1ccccc1[C@@H](OC)[C@@H]2O` the INHIBITION was -1.77%.
In the case of `CNC(=O)C1(c2cnccn2)CCCN1C(=O)c1cccc(C)n1` (stereo not drawn), the INHIBITION was -80.1%.
For `COc1ccc(C(=O)NCc2ccco2)nn1`, the INHIBITION was -126%.
`c1coc(-c2noc(CN3CCCC(Cn4cncn4)C3)n2)c1` (stereo not drawn) showed an INHIBITION of -29%.
Work on `CCN1C[C@@H]2CN(S(=O)(=O)c3cccs3)C[C@@H]2C1=O` yielded an INHIBITION of 64.6%.
For `CN1CCOCC2(CCCN(C(=O)c3ccc(-n4cccc4)cc3)C2)C1` (stereo not drawn), the INHIBITION was 28.9%.
`COCCN1CCCC12CCN(Cc1cncn1C)CC2` gave an INHIBITION of -12.2%.
With `Cc1ccc(C(CNCc2cnn(C(C)C)c2)N2CCOCC2)s1` (stereo not drawn) the INHIBITION was 35.9%.
`Cc1[nH]c(=O)[nH]c(=O)c1CN1CCCC(CCc2c(F)cccc2F)C1` (stereo not drawn) showed an INHIBITION of -44.3%.
With `c1cncc(C[C@@H]2CC[C@H](CN3CCCOCC3)O2)c1` the INHIBITION was -54%.
For `C[C@@H]1CN(c2nc(N)nc3c2CCC3)C[C@]1(C)O`, the INHIBITION was -48.4%.
`CC(C)CNC(=O)[C@H]1C[C@H]2CN(C(=O)Nc3ccc(F)cc3)C[C@@H]1O2` gave an INHIBITION of -5.8%.
With `Cc1ccc(CNC(=O)c2ccc(=O)n(C)n2)c(OCC2CC2)c1` the INHIBITION was -124%.
`Cc1ccc([C@]2(O)CC[C@H]3CN(Cc4cccc(F)c4F)C[C@H]32)nc1` was tested, and the INHIBITION was 45.8%.
With `COc1cccc(CN2CCCCCC2c2sccc2C)c1O` (stereo not drawn) the INHIBITION was -7.83%.
Compound `COc1ccc(OCCN(C)c2cc(C)nc(N)n2)cc1` has an INHIBITION of 63.7%.
Compound `CCn1nc2c(cc1=O)CN(Cc1nc(-c3cccs3)no1)CC2` has an INHIBITION of 20.5%.
Compound `CC(O)CN(C(=O)NC1CC1)C(C)C` (stereo not drawn) has an INHIBITION of -10.2%.
In the case of `CN(C(=O)C1CCN(Cc2cnc3ccccn23)CC1)c1ccccc1`, the INHIBITION was 10%.
`COc1ccc(CNC(Cn2cncn2)c2ccccc2)cc1C` (stereo not drawn) gave an INHIBITION of -102%.
`CCO[C@H]1C[C@@H](O)C12CCN(C(=O)CC(F)(F)F)CC2` was tested, and the INHIBITION was -105%.
Compound `Cc1ccc2c(c1)CN(C(=O)C1CCCCC1)C(CN(C)C)CO2` (stereo not drawn) has an INHIBITION of 66%.
`COc1ncccc1CNCc1c(C(C)C)nn(C)c1Cl` showed an INHIBITION of 51.7%.
With `CN(Cc1n[nH]c2c1CCCC2)c1nc2c(c(=O)[nH]1)CCNCC2` the INHIBITION was 65.3%.
